Our source for the inhibition values is PubChem BioAssay AID581 (PCMD, 2007).

Structures are written as SMILES. Hit rate of the full screen: of about 62,000 compounds, about 95 (0.2%) were called active. The full list was thinned out, with actives kept by preference. A number with no mark means an inactive call.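 Rule for the calls: active = inhibition above 20% in each of the two mixture wells holding the compound; inactive = inhibition of 20% or less in either well.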

The target of this assay is Cathepsin G (Homo sapiens) (UniProt P08311). Description: blockers of neutrophil cathepsin G protease – biochemical, pooled compound mixtures, AMC fluorescence, primary screen (AID 581).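 Note: 0% = enzyme control without mixture and 100% = blank lacking enzyme.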 Particulars: purified enzyme, AMC-tetrapeptide fluorescence, stronger effect = higher value, screened at 5 µM (by protocol).
Cathepsin G (Homo sapiens), sequence (P08311 21-244 limits assumed): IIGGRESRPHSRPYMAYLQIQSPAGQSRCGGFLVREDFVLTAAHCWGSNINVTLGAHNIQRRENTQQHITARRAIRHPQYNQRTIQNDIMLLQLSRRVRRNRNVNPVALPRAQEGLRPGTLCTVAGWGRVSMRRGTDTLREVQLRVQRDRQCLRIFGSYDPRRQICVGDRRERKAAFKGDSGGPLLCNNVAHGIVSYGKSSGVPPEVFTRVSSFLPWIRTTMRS
Take `Cc1cccc(-n2c(O)c(C=Nc3ccccc3N)c(=O)[nH]c2=O)c1`: the inhibition is -2.9%. Consider `Cn1c(=O)c2c(n(Cc3ccccc3)c1=O)NC(=O)C2CC(=O)N1CCc2ccccc2C1` (configuration not stated), for which the inhibition was 4.22%. As for `O=C(NC1(C(F)(F)F)N=C2SCCN2C1=O)c1ccco1` (configuration not stated), the figure is 3.45%; as for `COc1ccc(C)cc1S(=O)(=O)NC1CCCCC1`, 3.27%; as for `Cc1cc2c(cc1C)NC(c1ccccn1)C1=C(CC(C)(C)CC1=O)N2` (configuration not stated), 9.5%. Regarding `C1=C(N2CCOCC2)/C(=C/c2nc3ccccc3[nH]2)CC1`, the inhibition was 12.8%. With `CCCCNC(=O)CSc1nccn1Cc1ccccc1`, the inhibition is -4.63%. For the compound `COc1ccc2c(c1OC)C(=O)N(c1ncn[nH]1)C2`, the inhibition is -3.84%.

For `O=C(CSc1nnc(-c2ccco2)n1CC1CCCO1)c1ccccc1` (configuration not stated), the inhibition is 10.9%. Consider `Cc1cc(N=CC2=C(O)CCCC2=O)no1`, for which the inhibition was 14.9%. In the case of `CCCNC(=O)Nc1ccccc1C(=O)Nc1ccc(OC)cc1`, the inhibition was 4.04%. In the case of `CCOC(=O)c1csc(NC(=O)c2ccc(S(=O)(=O)N3CCCC3)cc2)n1`, the inhibition is -0.28%. Regarding `c1cc(-n2cnnn2)ccc1NC1=NCCC1`, the inhibition is -2.07%. Under `CC(=O)N1C(=O)C2(Nc3ccccc3N2)c2ccccc21` stands -1.99%. As to `CCOC(=O)C1CCCN(C(=O)c2ccc(CS(=O)(=O)c3ccc(Br)cc3)o2)C1` (configuration not stated), the inhibition was 7.41%. As to `CN(Cc1ccccc1)C(=O)CCNC(=O)Cn1cnc2ccccc2c1=O`, the inhibition is -3.7%. Under `COCCCn1c2nc3ccccc3nc2c2c(=O)n(Cc3ccc(Cl)cc3)c(C)nc21` stands 7.46%; under `c1ccc2c(c1)OCC(c1nn3cnnc3s1)O2` (configuration not stated), 1.56%; under `Cc1c(C(=O)OCC(=O)N(CCC#N)c2ccccc2)oc2c1ccc1ccccc12`, 10.9%.

Take `CCSC1=C(C#N)C(=O)n2c1cc1c2CCCC1`: the inhibition is 0.675%. As for `O=C(Nc1ccc2c(c1)OCO2)C1CC(c2c(F)cccc2Cl)=NO1` (configuration not stated), the figure is 9.79%; as for `CC1(C)Cc2ccccc2-c2nc(CN3CCOCC3)[nH]c(=O)c21`, 3.33%. On to `Cc1cc(C(=O)Nc2c(C)n(C)n(-c3ccccc3)c2=O)cs1`, for which the inhibition is 8.47%. As for `COc1ccccc1N1CCN(CCCCOc2ccc(F)cc2)CC1`, the figure is 13.1%; as for `O=C(c1cccnc1NCc1ccccc1)N1CCOCC1`, -5%; as for `Cc1cc(NC(=O)CN2CCC(O)(c3cccc(F)c3)CC2)no1`, 5.96%.

For `O=C(NCCCN1CCCCCC1)c1ccc(N2CCCC2=O)cc1`, the inhibition is 1.79%. With `Oc1c(C(c2ccccn2)N2CCOCC2)ccc2cccnc12` (configuration not stated), the inhibition was 13.3%. In the case of `O=C1CCc2cc(S(=O)(=O)N3CCC(C(=O)NCc4ccccc4Cl)CC3)ccc2N1`, the inhibition was 11%.

As to `CC(=O)N1CSCC1C(=O)O` (configuration not stated), the inhibition was 10.9%. Under `O=C(CSc1nnc(-c2cccs2)n1Cc1ccco1)c1ccc2c(c1)OCO2` stands 7.29%; under `CN(c1nc2ccccc2n2c(-c3ccco3)nnc12)S(=O)(=O)c1ccccc1`, -5.29%; under `COc1ccc(C(=O)n2nc(-c3ccc(C)cc3)nc2N)cc1OC`, 44% (active). Take `Cn1c(SCc2c(F)cccc2Cl)nnc1-c1cnccn1`: the inhibition was 3.17%. With `CC1CN(C2CCCCC2)c2nc3c(c(=O)n(C)c(=O)n3C)n2C1` (configuration not stated), the inhibition was -2.58%. With `CCCc1nc2ccccc2c(=O)n1/N=C/c1ccc(O)c(O)c1`, the inhibition is 2.2%. For the compound `Cc1cccc(-n2c(Cc3cc(=O)[nH]c(=O)[nH]3)nnc2SC(C)C)c1`, the inhibition is 10.3%. As for `CC(C)C(=O)Nc1cccc(C(=O)Nc2ccc3c(c2)OCO3)c1`, the inhibition is 10.1%. As to `COC(=O)c1ccc(OC(=O)c2nn(C)cc2Cl)c(OC)c1`, the inhibition was 1.08%. Consider `CC1C=CCC2C(=O)N(c3cccc(C(=O)N4CCCCCC4)c3)C(=O)C12` (configuration not stated), for which the inhibition is 9.22%. Under `CCN(CCCNC(=O)C1CCN(S(=O)(=O)c2cnc[nH]2)CC1)c1ccccc1` stands 14.4%; under `CC1(C)CC(=O)C=C(NC2CC(C)(C)NC(C)(C)C2)C1`, 6.34%. On to `COc1ccc(C2C(C#N)=C(N)Oc3cc(N)ccc32)cc1OC` (configuration not stated), for which the inhibition is -2.81%.

For the compound `CNC(=O)n1ccc(C(=O)N2CCCCC2)n1`, the inhibition was 11%. For `O=C(CCN1C(=O)COc2ccccc21)NCCCN1CCN(c2ccc(F)cc2)CC1`, the inhibition is -3.54%.

Take `CCN(c1ccc2c(c1)OCO2)S(=O)(=O)c1cc(Br)cc2c1N(C(=O)C1CC1)CC2`: the inhibition is 2.07%. Under `CN(C)c1ccnc2sc3c(=O)n(Cc4ccccc4)cnc3c12` stands -4.39%; under `O=C(CN1CCOCC1)N1CCCc2c1c(=O)oc1ccc(OCc3ccccc3)cc21`, -5.32%; under `COc1ccc(C)c2sc(=NC(=O)c3ccc(C#N)cc3)n(C)c12`, 1.85%. For `O=C(CNCCO)NC12CC3CC(CC(C3)C1)C2`, the inhibition is 11.2%. As for `COc1cccc2cc(C(C)N(CCCN3CCOCC3)C(=O)Nc3ccc(Cl)cc3)oc12` (configuration not stated), the inhibition was 1.68%. On to `CCOC(=O)N1CCN(C(=O)c2ccc(CN(c3ccc(C)c(C)c3)S(C)(=O)=O)cc2)CC1`, for which the inhibition is 11.3%. As to `COc1cccc(C2/C(=C(/O)c3ccncc3)C(=O)C(=O)N2CCCN(C)C)c1` (configuration not stated), the inhibition is 6.68%. As for `CC(=O)N(CC1CCCO1)C1(C(=O)NC2CCCC2)CCCCC1` (configuration not stated), the figure is 10.3%. For the compound `O=C(c1ccco1)N1CCN(C(=O)C2CC(c3ccc(F)cc3)=NO2)CC1` (configuration not stated), the inhibition was 2.3%.

On to `COc1ncnc2c1N=C1CC(C)(C)CC(N)=C1S2`, for which the inhibition is -6.43%. `CCN1CCN(C(=O)c2ccccc2N(C)S(=O)(=O)c2ccc(C)cc2)CC1`: the inhibition is 3.35%.

`NC(=O)CCCC1=NS(=O)(=O)c2ccccc2N1`: the inhibition was 4.5%. Under `CC1CCCC(C)N1C(=O)CN1CCN(c2nc(-c3ccc(F)cc3)cs2)CC1` (configuration not stated) stands -39.9%; under `Cc1nc(-c2ccc(NC(=O)c3cccs3)cc2)cs1`, 8.02%; under `Cn1c(=O)[nH]c(=O)c2c1nc(N(CCO)Cc1ccccc1)n2Cc1ccccc1Cl`, 5.71%.

As for `CCOc1c(N2CCCCC2)c(=O)c1=O`, the inhibition is -3.4%. Regarding `O=C(O)CN(Cc1ccco1)S(=O)(=O)c1ccc(F)cc1`, the inhibition is 6.5%. As for `O=C(Cn1c(-c2ccc(Cl)cc2)noc1=O)N1CCN(c2ccccc2F)CC1`, the inhibition was 7.96%.

Regarding `O=C(CC1CCCCC1)Nc1c2c(nn1-c1ccc(F)cc1)CS(=O)(=O)C2`, the inhibition is -0.2%. Consider `COc1ccc2c(c1)CCc1c(C(=O)Nc3c(C)n(C)n(-c4ccccc4)c3=O)noc1-2`, for which the inhibition was 34.3% (active).

Take `CCOC(=O)c1ccc(NC(=O)CS(=O)(=O)c2cn(CC)c3ccccc23)cc1`: the inhibition is 29.3% (active). Under `COc1ccc(C(=O)Nc2ccc(S(=O)(=O)Nc3onc(C)c3C)cc2)cc1OC` stands -6.97%; under `COCCNC(=O)C(C#N)c1nc2ccccc2nc1N1CCN(Cc2ccc3c(c2)OCO3)CC1` (configuration not stated), 8.39%. Regarding `O=C(O)C1CC=C(Cl)CC1C(=O)NCc1ccccc1` (configuration not stated), the inhibition was 12.7%. With `O=C(NC1CCCCC1)c1ccc2c(=O)n(CC3CCCO3)c(=O)[nH]c2c1` (configuration not stated), the inhibition was -1.31%. As to `Cc1nn(Cc2ccc(Cl)c(Cl)c2)c(C)c1NC(=O)c1cc(C2CC2)on1`, the inhibition is -8.5%.

On to `COc1ccc(Cl)cc1NC(=O)C1CC(=O)N(c2ccc(F)cc2)C1` (configuration not stated), for which the inhibition was 8.25%. Regarding `Cn1c(-c2ccc(C(=O)c3ccccc3)s2)nc2ccccc21`, the inhibition was 2.31%.

Regarding `CCCCn1c(SCc2ncc(-c3ccccc3)o2)nc2cc(S(N)(=O)=O)ccc21`, the inhibition was 13.9%.

In the case of `CCOC(=O)N1CCN(CC(=O)c2ccc3c(c2)CCN3)CC1`, the inhibition is 10.3%. Consider `O=c1ccn(Cc2ccccc2Cl)cc1`, for which the inhibition was -1.12%. Turning to `Cc1ccccc1CSc1nnc(-c2cccnc2)n1N`, the inhibition is 14.2%.

Consider `O=C1Nc2c(Br)cc(Br)cc2C1(O)N1CCOCC1` (configuration not stated), for which the inhibition was 1.49%. As for `COc1cc2[nH]c(=S)n(Cc3ccc(C)o3)c(=O)c2cc1OC`, the figure is -0.64%. Turning to `Cc1cc(C)nc(N2C(=O)CC(Cc3ccccc3)C2=O)n1` (configuration not stated), the inhibition is -4.68%.

Consider `CCOc1ccc(C(=O)N(Cc2ccc(N(C)C)cc2)C2CCS(=O)(=O)C2)cc1` (configuration not stated), for which the inhibition is 7.67%. For `COCC(=O)Nc1nnc(COc2ccccc2)s1`, the inhibition is -21.9%. Under `Cc1ccc(N2C(=O)c3oc4ccccc4c(=O)c3C2c2cccnc2)nc1` (configuration not stated) stands 10.5%; under `Cn1c(CC(=O)Nc2ccccc2)nnc1SCC(=O)c1ccccc1`, -0.18%; under `Cc1noc(C)c1C(=O)Nc1ccccn1`, -18.6%. With `NC(=O)C1(N2CCCCC2)CCN(C(=O)c2ccc(C#Cc3ccccc3)o2)CC1`, the inhibition was 11.6%.

As for `CCN(CC)C(=O)C1CCC(C)(C(=O)O)C1(C)C` (configuration not stated), the inhibition was 11.2%.

Consider `O=C(CSc1nnc(-c2ccoc2)o1)N1CCOCC1`, for which the inhibition was 1.64%.

Consider `O=c1nc(N2CCOCC2)nc2n1CCO2`, for which the inhibition was 1.08%.

As to `CCC(C)Sc1nc(C)nc2c1c(=O)n(C)c(=O)n2C` (configuration not stated), the inhibition is 8.64%. Regarding `Cc1cccc(NC(=O)C2CCN(S(=O)(=O)c3cccc4cccnc34)CC2)c1`, the inhibition was 10.6%. Take `Cc1cc(C)c(C)c(S(=O)(=O)Nc2ccc(O)cc2)c1C`: the inhibition was -0.38%. Under `CC1(C)CC(=O)C(C=NCCC2=CCCCC2)=C(O)C1` stands 6.17%; under `CCN(CC(=O)Nc1ccc2c(c1)OCCO2)Cc1cc(=O)oc2cc(C)c(C)cc12`, 1.52%; under `CN(c1ccc(C(=O)NCCC2=CCCCC2)cc1)S(C)(=O)=O`, 1.87%. Consider `CCC(C)n1[nH]c(=O)cc1N` (configuration not stated), for which the inhibition is 0.53%.

What is called inhibition is the change of the read-out against control, counted positive when it falls.
